KB-V1 cytotox: KB-V1 MDR subline cytotoxicity; KB-V1 MDR cells viability, CellTiter-Glo, 72 h; Potency, µM (top dose mostly 46.1 µM), usual class: cytotoxic; 400,000 compounds, 3.4% hits; AID 1347076; note: nearly all actives have a fitted effect of over 60% in size
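Potencies derive from concentration-effect curves fitted to normalized luminescence (CellTiter-Glo) of KB-V1 cells treated for 72 h at 37 degrees C in phenol-red-free DMEM containing 10% FBS.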
HT1080 IDH1KD tx: HT-1080 IDH1 knockdown cell toxicity (counter line); HT-1080 IDH1 knockdown viability, ATP luminescence, 48 h; Potency, µM (highest dose often 46.1 µM), for the others: top-dose activity, negative = toxicity, hits mostly cytotoxic; 360,000 compounds, 2% hits;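 note: 0% = DMSO wells and -100% = cell-free medium wells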
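Assay cells: HT-1080 with IDH1 knockdown, 750 per well, RPMI/5% FBS. Exposure: 48 h at 37 °C following 2 h pre-incubation. Read: CellTiter-Glo luminescence; fitted concentration-response, curve class assigned.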
KB-3-1 tox: KB-3-1 parental cell cytotoxicity; KB-3-1 viability, CellTiter-Glo ATP luminescence, 72 h; Potency, µM (highest dose often 46.1 µM), most hits filed as cytotoxic; 400,000 compounds, 1.4% hits; AID 1347075; note: nearly all actives have a fitted effect of over 60% in size
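KB-3-1 parental drug-naive adenocarcinoma cells in DMEM/10% FBS, incubated 72 h at 37 C with pin-transferred compounds across a concentration series. Viability by CellTiter-Glo luminescence; concentration-response curves fitted after normalization.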
HT1080-NT tox: kills 2HG-producing HT-1080-NT fibrosarcoma cells. HT-1080-NT fibrosarcoma viability, CellTiter-Glo ATP luminescence, 48 h. AID 686970. Potency, µM (titrated, usually from 46.1 µM), for the others: at the highest dose activity, negative = less viability, actives largely listed as cytotoxic. 360,000 compounds, 1.6% hits;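 note: NT is the 2HG producing partner of a matched IDH1 knockdown line; 0% = DMSO-treated cells and -100% = media-only wells without cells; nearly all actives have a fitted effect of over 55% in size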
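Fibrosarcoma NT cells, 750 per well in 5% FBS RPMI, were exposed to compound for 48 hours. Viability: CellTiter-Glo luminescence.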
DT40 TDP1 CPT: growth inhibition of DT40 Tdp1-/-;hTDP1 cells with camptothecin (screen for TDP1 inhibitors) | Potency, µM (highest dose often 46.2 µM), for inactives: at the highest dose activity change, negative = growth inhibition, most hits filed as inhibitors | 420,000 compounds, 12% hits | chicken DT40 Tdp1-/-;hTDP1 cells + 20 nM CPT, ATP luminescence, 48 h; note: nearly all actives have a fitted effect of over 55% in size
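Chicken DT40 Tdp1-/- cells stably complemented with human TDP1 were seeded at 400 cells/well in medium containing 20 nM camptothecin, exposed to pin-transferred compounds, and grown at 37 °C for at least 48 hr. Viability was read as ATP luminescence.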
DT40 TDP1 no CPT: qHTS for Inhibitors of human tyrosyl-DNA phosphodiesterase 1 (TDP1): qHTS in cells in absence of CPT | DT40 Tdp1-/- hTDP1 cells, no CPT, ATP luminescence, 48 h | Potency, µM (series often up to 46.2 µM), inactives show top-dose activity change, negative = growth inhibition, hits mostly inhibitors | 420,000 compounds, 15% hits | AID 686978, 2013; note: nearly all actives have a fitted effect of over 55% in size
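No-CPT arm: Tdp1-/-;hTDP1 DT40 cells (400/well) plus compounds, incubated ≥48 hr at 37 °C. Readout CellTiter-Glo luminescence.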
The depositor's hits bear a star; i = inactive; ? = inconclusive; / = no result shown; [ ] = another dose, or the depositor's remark. This is a sample that favours compounds with a hit; in the whole collection about 19% have one here. Calls come from the whole dose curve; as a rule, active = well fitted curve in the direction sought with a large enough effect; inconclusive = small, poorly fitted or top-dose-only effect, or another doubt; inactive = no such curve, though single readings can be large; an effect the other way counts as inactive or inconclusive. Unless noted, % is set by controls: 0 for no effect and ±100 for the full control effect; potency is the fitted concentration of half-maximal effect.

SMILES	KB-V1 cytotox	HT1080 IDH1KD tx	KB-3-1 tox	HT1080-NT tox	DT40 TDP1 CPT	DT40 TDP1 no CPT
O=C(Cc1ccccc1[N+](=O)[O-])NCC1(c2cccc3c2OCO3)OCCO1	18.4µM*	10.5%	i	14.9%	-5.4%	2.9%
COc1c2c(cc3c1C(CC(O)C(C)C)N(C)CC3)OCO2 (stereo not drawn)	/	/	/	/	6.0%[9.04 µM]	-12.8%[9.04 µM]
COC(=O)N[C@@H]1C[C@H]2[C@@H]3CC[C@H]4C[C@@H](OC)CC[C@]4(C)[C@H]3CC[C@@]12C	i	?	i	-11.3%	13µM*	14.6µM*
O=[N+]([O-])c1ccc(CN2CCSCC2)cc1	i	7.4%	i	17.3%	7.0%	-15.6%
COc1ccc2nc(C)cc(NCc3ccc(F)cc3)c2c1	i	16.4µM*	i	?	?	23.1µM*
CC(C)COc1ccc(-c2nn(-c3ccccc3)cc2/C=C2/SC(=S)N(CC(=O)O)C2=O)cc1	i	1.0%	i	3.1%	?	9.2µM*
Cc1nc(C)n(C(C)CNC(=O)c2ccco2)n1 (stereo not drawn)	?	12.8%	i	13.8%	6.4%	9.7%
CC1(C(=O)Nc2ccccc2Br)CCN1C(=O)Cc1ccc(Cl)cc1Cl (stereo not drawn)	i	-21.4%	i	-14.3%	23.1µM*	16.4µM*
Cc1ccc(S(=O)(=O)N2CCCC2CNC(=O)C(=O)Nc2ccccc2)cc1 (stereo not drawn)	i	0.8%	i	-0.4%	29.1µM*	?
CC(=N)c1c(O)c2ccccc2oc1=O	i	-7.2%	i	6.2%	-6.6%	14.2%
O=C(NCC1(N2CCCCC2)CCCCC1)c1ccc(-n2cc(NC(=O)c3cccnc3)cn2)cc1	/	/	/	/	-4.5%	?
CNc1ccccc1C(C)(C)c1cc(C)[nH]n1	i	-9.9%	i	-1.2%	16.4µM*	?
N/C(=N\OC(=O)c1ccc(Cl)c(Cl)c1)c1ccccn1	i	?	i	12.6%	-23.8%	-11.0%
N#Cc1ccccc1OCC(=O)NC1CCCCCC1	i	-1.9%	i	-3.8%	?	?
CC(=O)Nc1c(N)c2ccccc2oc1=O	i	-8.7%	i	6.9%	14.8%	0.3%
O=C(Cc1cccs1)NCCc1ccc(Cl)cc1	i	-2.3%	i	-1.3%	4.7%	13.6%
Cc1ccc(S(=O)(=O)N2CCN(c3nc(-c4cncs4)nc4ccccc34)CC2)cc1	/	2.0%	/	6.4%	10µM*	7.08µM*
CCC(C)c1ccccc1NC(=O)COC(=O)c1ccc2[nH]c3c(c2c1)CCCC3 (stereo not drawn)	20.6µM*	?	?	-29.9%	16.4µM*	18.4µM*
CCOC(=O)N1CCN(C(=O)C2CCC(CNS(=O)(=O)c3ccc(Cl)cc3)CC2)CC1 (stereo not drawn)	i	10.2%	i	16.6%	?	?
O=C(/C=C/c1ccc2c(c1)OCCO2)c1ccccc1	i	-12.2%	i	-4.7%	?	16.4µM*
CC(C)CCNC(=S)Nc1ccccn1	i	0.9%	i	4.7%	?	23.1µM*
CC(C)[C@H](NC(N)=O)C(=O)Nc1ccc(Oc2ccccc2)cc1	i	?	i	-13.3%	0.3%	-4.2%
COc1ccc(NC(=O)CC2SC(=O)NC2=O)cc1 (stereo not drawn)	i	10.3%	i	13.5%	2.31µM*	5.8µM*
CC(C)(C)n1nnnc1C(c1cccs1)N(Cc1cccnc1)Cc1ccccc1Cl (stereo not drawn)	?	?	?	?	?	18.4µM*
COc1cccc(CNC(=O)CSc2nnc(C)c3c(C)n(-c4ccccc4)nc23)c1	i	/	i	/	?	18.4µM*

High-throughput results as filed in PubChem.
